Reference: PubChem BioAssay (NCATS)
Inconclusive results are not listed. Where a call stands in place of a potency, no number is given. Calls of active or inactive are those of the source. Unless noted, the call rests on the fitted dose curve; in most records, active means well fitted curve in the direction sought with a large enough effect; inconclusive means small, poorly fitted or top-dose-only effect, or another doubt; inactive means no such curve, though single readings can be large; an effect the other way counts as inactive or inconclusive.

What was measured:
[1] = molecular target: Thioredoxin reductase 1, cytoplasmic (Rattus norvegicus) (UniProt O89049); experiment: qHTS Assay for Substrates of Mammalian Selenoprotein Thioredoxin Reductase 1 (TrxR1) (AID 488772);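 further: NADPH fluorescence in the first read after selenite addition and not the 8 min delta; series mostly up to about 57 µM; a drop in NADPH fluorescence below the no-compound background marks a TrxR1 substrate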
Method in brief: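 Quantitative HTS in Tris-HCl buffer at pH 7.5 with EDTA and Tween-20, using rat TrxR1, 400 uM NADPH and 400 uM selenite (final). A fall in initial NADPH fluorescence relative to background marked substrate behaviour.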

[2] = molecular target: Thioredoxin reductase 1, cytoplasmic (Rattus norvegicus) (UniProt O89049); experiment: qHTS Assay for Inhibitors of Mammalian Selenoprotein Thioredoxin Reductase 1 (TrxR1) (AID 488773); settings: Potency: inhibition;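 further: drop in NADPH fluorescence over an 8 min run after selenite addition; series mostly up to about 57 µM; nearly all actives have a fitted effect of over 40% in size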
Method in brief: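 Steps: enzyme (90 nM) plus NADPH (400 uM final), 5 min at ~22 deg C; compound added, 15 min; selenite (400 uM final) added; fluorescence followed for 8 min. Concentration-response curves derived from the normalized delta values.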

[3] = molecular target: M-phase phosphoprotein 8 (Homo sapiens) (UniProt Q99549); experiment: qHTS Validation Assay for Inhibitors for MPP8 Chromodomain Interactions with Methylated Histone Tails (AID 488949);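 further: 50 nM MPP8 with 50 nM peptide preformed then compounds added for 30 min; AlphaScreen signal from MPP8 chromodomain bound to biotinylated H3K9me3 peptide; top concentration of the series differs between compounds; nearly all actives have a fitted effect of over 55% in size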
Method in brief: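 50 nM MPP8 + 50 nM b-H3K9me3 peptide, PBS pH 7.4/0.01% Tween-20, 30 min RT; + cpd 30 min RT; + AlphaScreen donor/Ni-chelate acceptor beads 10 ug/mL final, 30 min dark; luminescence read.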

[4] = molecular target: Chromobox protein homolog 1 (Homo sapiens) (UniProt P83916); experiment: qHTS Validation Assay for Inhibitors of HP1-beta Chromodomain Interactions with Methylated Histone Tails (AID 488953); further: nearly all actives have a fitted effect of over 50% in size; further: potency means the concentration at half of the fitted maximal effect
Method in brief: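 HP1-beta (50 nM) was preincubated 30 min at room temperature with biotinylated H3(1-18)K9me3 peptide (50 nM) in PBS pH 7.4, 0.01% Tween-20, then with compounds 30 min. AlphaScreen signal was read after streptavidin donor/nickel chelate acceptor beads (10 ug/mL final).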

[5] = molecular target: Methanococcus maripaludis chaperonin (MmCpn) (UniProt Q6LX38); experiment: High-Throughput Screening for Modulators of Cytosolic Chaperonin Activity: MmCpn Primary Screen (AID 488978);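 further: 50 nM MmCpn enzyme hydrolysing 30 µM ATP at 37 °C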
Method in brief: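 Steps: chaperonin 50 nM final; add compound, 5 min RT; start with ATP, 30 uM final; hold 10 min at 37C; add ADP Transcreener HTRF reagent, 5 min; read ex 320, em 590 and 665 nm.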

[6] = molecular target: Transient receptor potential cation channel subfamily V member 1 (Homo sapiens) (UniProt Q8NER1); experiment: HTS Assay for Compounds that Act as Enhancers of the Vanilloid Receptor 1 (AID 488979)
Method in brief: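 TRPV1-expressing cells loaded with Fluo-8 calcium dye; compounds added and calcium influx read kinetically for 3 min (agonist phase), then capsaicin at EC20 added and read 2 min more for enhancement. Fluorescence ex 480/em 520 nm.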

[7] = molecular target: D(1A) dopamine receptor (Homo sapiens) (UniProt P21728); experiment: HTS Assay for Allosteric Agonists of the Human D1 Dopamine Receptor: Primary Screen for Agonists (AID 488981); further: potency means the concentration at half of the fitted maximal effect
Method in brief: (§1)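 Tetracycline-induced HEK293 T-REx cells force-coupled to calcium signalling were incubated overnight at 30 C and dye-loaded at room temperature. Calcium flux over 180 s after compound addition flagged agonists; a further 180 s read after EC20 dopamine flagged potentiators.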

[8] = molecular target: D(1A) dopamine receptor (Homo sapiens) (UniProt P21728); experiment: HTS Assay for Allosteric Agonists of the Human D1 Dopamine Receptor: Primary Screen for Potentiators (AID 488982); further: potency means the concentration at half of the fitted maximal effect
Method in brief: as §1

[9] = molecular target: D(1A) dopamine receptor (Homo sapiens) (UniProt P21728); experiment: HTS Assay for Allosteric Agonists of the Human D1 Dopamine Receptor: Primary Screen for Antagonists (AID 488983);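 further: calcium flux response to an EC80 dopamine challenge measured with no-wash dye; nearly all actives have a fitted effect of over 65% in size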; further: potency means the concentration at half of the fitted maximal effect
Method in brief: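 Tetracycline-induced HEK293 T-REx cells expressing force-coupled D1 were plated overnight at 30 C, dye-loaded for calcium, and read kinetically. Compounds were pinned in, then an EC80 dopamine challenge followed after 180 s to reveal antagonism.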

[10] = Validation screen for small molecules that induce genotoxicity in human embryonic kidney (HEK293T) cells expressing luciferase-tagged ELG1 (AID 493106); further: potency means the concentration at half of the fitted maximal effect
Method in brief: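 HEK293T cells expressing luciferase-tagged ELG1 were exposed to compound or DMSO vehicle for 16 hr at 37 °C, 5% CO2. Genotoxic stress raises ELG1 levels, so increased luciferase signal after ONE-Glo addition and 30 min at room temperature marks hits.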

[11] = qHTS for Inhibitors of Cell Surface uPA Generation: Validation Assay (AID 493164);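 further: RAW 264.7 macrophage cells exposed to compound for 18 h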
Method in brief: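 RAW 264.7, 4000 cells/well, o/n plating; cpd 7-pt 1:5 dilution 2.45 nM–38.3 uM final; 18 h, 37 C/5% CO2; ATP-Lite, 5 s luminescence exposure.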

[12] = Validation screen for small molecules that induce DNA re-replication in SW480 colon adenocarcinoma cells (AID 504364); further: potency means the concentration at half of the fitted maximal effect
Method in brief: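 SW480 cells seeded at 250 per well were exposed to compound or DMSO for 48 hr at 37 C, 5% CO2, then stained with Hoechst for 40 min. DNA content per nucleus was imaged (405 nm ex, 500-530 nm em).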

[13] = molecular target: Flap endonuclease 1 (Homo sapiens) (UniProt P39748); experiment: qHTS Validation Assay for the Inhibitors of Human Flap endonuclease 1 (FEN1) (AID 488816)
Method in brief: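 FEN1, dispensed as a 10 nM reagent, was preincubated with pin-transferred compounds for 15 min at room temperature before substrate was added (50 nM final). Plates were read at 0 and 15 min, and a four-parameter Hill equation was fitted to the concentration-response data.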

[14] = molecular target: Thyrotropin receptor (Homo sapiens) (UniProt P16473); experiment: qHTS Assay for Antagonists of the Thyroid Stimulating Hormone Receptor (AID 488980); further: series mostly up to about 58 µM
Method in brief: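 Readout is cAMP by HTRF competition between cellular cAMP and cAMP-d2 for a cryptate-labelled antibody. Antagonism was assessed in TSHR-transfected HEK293 cells stimulated with 4 nM TSH (EC80, final) in the presence of RO 20-1724.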

[15] = molecular target: ATPase family AAA domain-containing protein 5 (Homo sapiens) (UniProt Q96QE3); experiment: Validation screen for small molecules that inhibit ELG1-dependent DNA repair in human embryonic kidney (HEK293T) cells expressing luciferase-tagged ELG1 (AID 493107); further: nearly all actives have a fitted effect of over 70% in size; further: potency means the concentration at half of the fitted maximal effect
Method in brief: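 HEK293T cells expressing luciferase-tagged ELG1 were co-treated with 5-fluorouridine and compound or DMSO for 16 hr at 37 °C, 5% CO2. Luciferase activity was then read with ONE-Glo after 30 min at room temperature; suppressed signal indicates blocked ELG1 function.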

[16] = molecular target: Thyrotropin-releasing hormone receptor (Homo sapiens) (UniProt P34981); experiment: qHTS for Small Molecule Agonists and Allosteric Enhancers of Human TRH Receptor: Validation Screen for Agonists (AID 493127;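 active means calcium activation more than 3 SD above the typical response in the agonist read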;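 further: intracellular calcium rise by fluo-8 fluorescence before TRH EC20 addition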); settings: TRH receptor agonist cell assay; at 2 µM; stronger effect = higher value
Method in brief: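 TRHR-expressing cells were plated overnight in serum-containing medium, then loaded with fluo-8 calcium dye at room temperature for 30 min–1.5 h. After a 10 s baseline, compound was pin-transferred and calcium fluorescence (ex 480/em 530) read kinetically for agonist response.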

[17] = Nrf2 qHTS screen for inhibitors: Validation (AID 493153; active means well fitted inhibition curve with a large enough effect in the main read-out, with a control signal flat, not every such curve was filed as active); settings: Potency: luciferase luminescence; viability change: measured here: cytotoxicity max response
Method in brief: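 A549 cells carrying an ARE-driven firefly luciferase reporter, in 5% FBS OPTI-MEM, were treated with compounds in concentration-response for 18-24 h at 37°C. Viability was read by CellTiter-Fluor fluorescence, then Nrf2 activity by luciferase luminescence.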

[18] = molecular target: Galactokinase (Homo sapiens) (UniProt P51570); experiment: qHTS Validation Assay for Inhibitors of Human Galactokinase (GALK) (AID 493189)
Method in brief: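 5 nM GALK / 100 uM galactose / 35 uM ATP, 20 mM HEPES pH8.0, 5 mM MgCl2, 60 mM NaCl, 1 mM DTT, 0.01% BSA (final). RT 1 h; Kinase-Glo Plus luminescence.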

[19] = molecular target: ATP-dependent 6-phosphofructokinase (Trypanosoma brucei brucei) (UniProt O15648); experiment: qHTS Assay to Find Inhibitors of T. brucei phosphofructokinase: hit validation (AID 492961);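 further: luminescence reports ADP formed as PFK phosphorylates fructose-6-phosphate with ATP; series mostly up to about 51 µM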
Method in brief: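 Percent activity derived from corrected luminescence, normalized between 0x and 1x enzyme controls, then fitted to concentration-response curves. Conditions: 1.25 nM PFK, 0.1 mM ATP, 0.5 mM F6P, 45 min RT.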

Sequence of Thyrotropin receptor (Homo sapiens) (P16473 whole entry, looked up): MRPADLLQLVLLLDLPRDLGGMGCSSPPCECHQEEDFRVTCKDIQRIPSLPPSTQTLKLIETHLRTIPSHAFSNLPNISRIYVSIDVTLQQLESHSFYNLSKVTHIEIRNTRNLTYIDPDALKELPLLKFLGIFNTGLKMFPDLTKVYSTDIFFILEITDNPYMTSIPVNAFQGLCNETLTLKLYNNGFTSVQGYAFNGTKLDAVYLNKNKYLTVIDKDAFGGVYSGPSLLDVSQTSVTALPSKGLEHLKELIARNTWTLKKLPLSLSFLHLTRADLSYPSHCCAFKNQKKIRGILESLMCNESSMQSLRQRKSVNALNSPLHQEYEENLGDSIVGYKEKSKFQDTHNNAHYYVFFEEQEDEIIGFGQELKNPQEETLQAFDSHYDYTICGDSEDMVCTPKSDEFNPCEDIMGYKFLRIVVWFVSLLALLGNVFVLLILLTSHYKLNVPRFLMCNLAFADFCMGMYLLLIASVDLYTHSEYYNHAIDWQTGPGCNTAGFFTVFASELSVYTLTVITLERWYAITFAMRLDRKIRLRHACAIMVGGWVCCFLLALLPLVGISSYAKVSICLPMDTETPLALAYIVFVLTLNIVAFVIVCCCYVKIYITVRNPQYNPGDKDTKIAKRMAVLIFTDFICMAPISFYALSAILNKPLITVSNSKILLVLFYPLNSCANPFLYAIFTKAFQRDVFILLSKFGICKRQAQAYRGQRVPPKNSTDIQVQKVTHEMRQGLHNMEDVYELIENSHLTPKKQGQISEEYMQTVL
Sequence of Chromobox protein homolog 1 (Homo sapiens) (P83916 whole entry, looked up): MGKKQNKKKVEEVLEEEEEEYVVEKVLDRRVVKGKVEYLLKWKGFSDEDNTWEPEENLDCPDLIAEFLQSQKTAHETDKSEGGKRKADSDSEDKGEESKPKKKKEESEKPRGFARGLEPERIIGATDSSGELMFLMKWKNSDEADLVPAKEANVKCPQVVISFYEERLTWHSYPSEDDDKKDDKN
Sequence of ATPase family AAA domain-containing protein 5 (Homo sapiens) (Q96QE3 whole entry, looked up, the tested form may be a part): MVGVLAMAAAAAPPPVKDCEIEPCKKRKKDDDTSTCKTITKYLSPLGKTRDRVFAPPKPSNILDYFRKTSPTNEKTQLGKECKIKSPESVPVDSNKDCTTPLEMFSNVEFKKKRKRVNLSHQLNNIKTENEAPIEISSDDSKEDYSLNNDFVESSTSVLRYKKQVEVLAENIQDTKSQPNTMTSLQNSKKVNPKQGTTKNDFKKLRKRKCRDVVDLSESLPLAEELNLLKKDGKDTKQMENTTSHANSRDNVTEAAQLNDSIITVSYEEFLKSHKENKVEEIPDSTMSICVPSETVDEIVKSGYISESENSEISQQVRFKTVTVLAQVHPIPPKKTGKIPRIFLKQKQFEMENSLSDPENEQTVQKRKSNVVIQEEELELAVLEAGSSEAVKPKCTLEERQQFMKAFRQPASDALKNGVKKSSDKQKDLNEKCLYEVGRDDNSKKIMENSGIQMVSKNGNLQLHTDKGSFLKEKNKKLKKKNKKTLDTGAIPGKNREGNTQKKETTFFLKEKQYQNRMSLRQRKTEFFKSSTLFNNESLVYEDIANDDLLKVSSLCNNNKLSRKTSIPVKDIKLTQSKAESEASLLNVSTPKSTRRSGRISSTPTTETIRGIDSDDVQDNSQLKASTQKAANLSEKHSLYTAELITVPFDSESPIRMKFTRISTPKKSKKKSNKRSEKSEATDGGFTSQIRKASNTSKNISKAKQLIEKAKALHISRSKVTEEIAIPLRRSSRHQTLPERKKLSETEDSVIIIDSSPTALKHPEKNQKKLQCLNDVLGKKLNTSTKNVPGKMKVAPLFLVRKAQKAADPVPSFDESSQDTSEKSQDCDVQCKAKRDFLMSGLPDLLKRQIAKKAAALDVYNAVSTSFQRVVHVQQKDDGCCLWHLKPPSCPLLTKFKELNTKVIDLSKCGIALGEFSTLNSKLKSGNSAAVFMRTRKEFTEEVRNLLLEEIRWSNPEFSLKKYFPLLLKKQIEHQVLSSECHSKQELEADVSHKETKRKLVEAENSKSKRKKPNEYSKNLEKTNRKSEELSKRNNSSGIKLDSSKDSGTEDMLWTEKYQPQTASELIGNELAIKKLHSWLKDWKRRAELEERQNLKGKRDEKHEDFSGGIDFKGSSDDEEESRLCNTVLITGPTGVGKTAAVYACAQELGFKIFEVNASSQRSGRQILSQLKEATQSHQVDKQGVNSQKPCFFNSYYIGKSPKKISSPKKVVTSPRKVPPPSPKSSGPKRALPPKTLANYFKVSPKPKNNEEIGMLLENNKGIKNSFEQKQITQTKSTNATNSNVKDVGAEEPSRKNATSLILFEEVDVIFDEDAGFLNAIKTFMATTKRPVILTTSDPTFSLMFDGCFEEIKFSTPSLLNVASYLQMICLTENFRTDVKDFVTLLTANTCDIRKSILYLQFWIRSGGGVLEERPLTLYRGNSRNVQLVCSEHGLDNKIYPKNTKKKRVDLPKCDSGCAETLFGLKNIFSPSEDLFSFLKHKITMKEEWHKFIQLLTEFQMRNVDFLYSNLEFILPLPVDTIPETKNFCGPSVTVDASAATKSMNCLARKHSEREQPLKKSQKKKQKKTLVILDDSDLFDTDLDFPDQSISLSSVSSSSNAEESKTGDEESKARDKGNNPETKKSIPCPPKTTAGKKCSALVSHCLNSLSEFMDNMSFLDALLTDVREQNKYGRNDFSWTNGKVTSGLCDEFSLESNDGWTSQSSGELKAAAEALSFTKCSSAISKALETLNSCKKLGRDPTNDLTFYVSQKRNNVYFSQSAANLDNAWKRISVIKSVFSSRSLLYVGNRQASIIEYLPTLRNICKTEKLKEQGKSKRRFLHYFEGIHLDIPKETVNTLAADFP
Sequence of M-phase phosphoprotein 8 (Homo sapiens) (Q99549 whole entry, looked up): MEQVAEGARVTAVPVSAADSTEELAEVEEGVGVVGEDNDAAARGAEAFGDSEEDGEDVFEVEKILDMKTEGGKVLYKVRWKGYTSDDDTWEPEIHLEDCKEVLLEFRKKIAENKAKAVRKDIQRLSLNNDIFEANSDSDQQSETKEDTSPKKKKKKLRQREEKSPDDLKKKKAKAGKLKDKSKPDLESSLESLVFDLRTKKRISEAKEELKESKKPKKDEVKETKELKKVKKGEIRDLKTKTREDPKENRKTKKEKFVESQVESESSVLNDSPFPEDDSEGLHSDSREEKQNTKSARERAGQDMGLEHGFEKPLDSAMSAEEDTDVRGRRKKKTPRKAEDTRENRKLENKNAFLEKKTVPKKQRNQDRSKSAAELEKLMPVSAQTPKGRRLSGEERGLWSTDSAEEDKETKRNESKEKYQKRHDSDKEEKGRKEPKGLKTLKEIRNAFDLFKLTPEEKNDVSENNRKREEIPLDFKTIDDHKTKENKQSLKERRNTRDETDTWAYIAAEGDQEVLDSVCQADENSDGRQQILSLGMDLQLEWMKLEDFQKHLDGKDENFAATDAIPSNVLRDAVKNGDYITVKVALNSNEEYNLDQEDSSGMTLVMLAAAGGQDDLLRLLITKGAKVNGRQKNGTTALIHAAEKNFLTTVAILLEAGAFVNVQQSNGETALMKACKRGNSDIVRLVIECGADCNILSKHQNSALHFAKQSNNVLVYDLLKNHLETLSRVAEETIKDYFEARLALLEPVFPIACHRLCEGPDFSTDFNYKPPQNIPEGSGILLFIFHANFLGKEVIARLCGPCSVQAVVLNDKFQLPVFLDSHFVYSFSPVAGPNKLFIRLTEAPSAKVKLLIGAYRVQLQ
Sequence of D(1A) dopamine receptor (Homo sapiens) (P21728 whole entry, looked up): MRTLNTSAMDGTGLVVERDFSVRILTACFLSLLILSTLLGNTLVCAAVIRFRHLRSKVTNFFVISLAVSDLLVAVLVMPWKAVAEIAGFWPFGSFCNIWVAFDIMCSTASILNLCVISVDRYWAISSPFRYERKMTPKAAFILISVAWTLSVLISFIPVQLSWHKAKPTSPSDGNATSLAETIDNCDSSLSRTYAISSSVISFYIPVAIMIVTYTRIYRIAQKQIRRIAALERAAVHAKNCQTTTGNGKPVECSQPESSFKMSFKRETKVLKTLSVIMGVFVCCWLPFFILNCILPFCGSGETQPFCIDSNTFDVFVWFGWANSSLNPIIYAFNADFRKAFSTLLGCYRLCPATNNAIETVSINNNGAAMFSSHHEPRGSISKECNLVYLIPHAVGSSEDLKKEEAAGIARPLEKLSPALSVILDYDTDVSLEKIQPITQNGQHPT
Sequence of Transient receptor potential cation channel subfamily V member 1 (Homo sapiens) (Q8NER1 whole entry, looked up): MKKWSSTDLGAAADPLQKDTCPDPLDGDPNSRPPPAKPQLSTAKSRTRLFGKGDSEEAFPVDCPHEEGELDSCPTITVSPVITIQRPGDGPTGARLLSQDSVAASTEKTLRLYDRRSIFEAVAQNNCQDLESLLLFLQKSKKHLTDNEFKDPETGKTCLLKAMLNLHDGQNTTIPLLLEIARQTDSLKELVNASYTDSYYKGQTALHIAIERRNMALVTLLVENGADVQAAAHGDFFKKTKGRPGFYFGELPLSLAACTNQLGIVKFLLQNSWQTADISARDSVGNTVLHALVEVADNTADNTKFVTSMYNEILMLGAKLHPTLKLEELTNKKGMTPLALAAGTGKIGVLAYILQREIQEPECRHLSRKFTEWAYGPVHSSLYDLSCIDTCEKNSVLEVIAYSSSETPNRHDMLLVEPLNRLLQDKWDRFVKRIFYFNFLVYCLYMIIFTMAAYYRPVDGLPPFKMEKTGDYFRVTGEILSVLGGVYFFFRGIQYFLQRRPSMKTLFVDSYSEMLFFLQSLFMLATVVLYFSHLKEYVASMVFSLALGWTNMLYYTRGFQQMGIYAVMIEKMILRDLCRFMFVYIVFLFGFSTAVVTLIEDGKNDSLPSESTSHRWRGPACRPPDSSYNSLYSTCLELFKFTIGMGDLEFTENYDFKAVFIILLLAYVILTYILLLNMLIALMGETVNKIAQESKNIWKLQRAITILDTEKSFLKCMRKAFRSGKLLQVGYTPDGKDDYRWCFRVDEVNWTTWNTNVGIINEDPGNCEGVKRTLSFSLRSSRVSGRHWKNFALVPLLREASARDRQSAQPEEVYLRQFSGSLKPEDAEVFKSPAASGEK

| Structure (SMILES) | outcome [1] | Potency [2] | Potency [3] | Potency [4] | outcome [5] | outcome [6] | Potency [7] | Potency [8] | Potency [9] | Potency [10] | outcome [11] | Potency [12] | Potency [13] | outcome [14] | Potency [15] | activation [16] | Potency [17] | viability change [17] | Potency [18] | Potency [19] |
| --- | --- | --- | --- | --- | --- | --- | --- | --- | --- | --- | --- | --- | --- | --- | --- | --- | --- | --- | --- | --- |
| NC12CC3CC(CC(C3)C1)C2 | inactive | inactive | inactive | inactive | inactive | inactive | inactive | inactive | inactive | inactive | inactive | inactive |  |  |  |  |  |  |  |  |
| OCCN1CCN(CCCN2c3ccccc3Sc3ccc(C(F)(F)F)cc32)CC1 | inactive | inactive |  |  | inactive |  | inactive |  |  | inactive | inactive | inactive | inactive | inactive | inactive | 1.88% (inactive) | inactive | 1.55% | inactive |  |
| Cc1ccccc1N1C(=O)c2cc(S(N)(=O)=O)c(Cl)cc2NC1C (centres undefined) | inactive | inactive | inactive |  | inactive | inactive | inactive | inactive | inactive | inactive | inactive | inactive | inactive | inactive | inactive |  | inactive | 10.1% | inactive |  |
| CN1C(C(=O)Nc2ccccn2)=C(O)c2ccccc2S1(=O)=O | inactive | inactive | inactive |  | inactive | inactive | inactive | inactive | inactive | inactive | inactive | inactive | inactive | inactive | inactive | 0.812% (inactive) |  |  | inactive | inactive |
| CC(CCc1ccc(O)cc1)NCCc1ccc(O)c(O)c1 (centres undefined) | inactive | inactive | inactive |  | inactive | inactive | inactive |  | inactive | inactive | inactive | inactive | inactive | inactive |  | 1.06% (inactive) | inactive | 2.92% | inactive |  |
| NCCCCCC(=O)O | inactive | inactive | inactive |  | inactive | inactive | inactive | inactive | inactive | inactive | inactive | inactive | inactive | inactive |  | 0.0625% (inactive) | inactive | 0% | inactive | inactive |
| COc1ccccc1N1CCN(CC(O)COc2cccc3ccccc23)CC1 (centres undefined) | inactive | inactive |  | 39.8 µM (active) | inactive | inactive | inactive | inactive | inactive | inactive | inactive | inactive | inactive | inactive |  |  | inactive | -28.8% | inactive |  |
| O=C1Cc2cc(CCN3CCN(c4nsc5ccccc45)CC3)c(Cl)cc2N1 | inactive | inactive | inactive |  | inactive |  | inactive | inactive |  | inactive | inactive |  | inactive |  |  |  | inactive | -17.6% |  |  |
| O=c1[nH]cc(F)c(=O)[nH]1 | inactive | inactive | inactive | inactive | inactive | inactive | inactive | inactive | inactive |  | inactive | inactive |  | inactive | inactive | 0.812% (inactive) |  |  | inactive |  |
| CCCNCC(O)COc1ccccc1C(=O)CCc1ccccc1 (centres undefined) | inactive | inactive |  | inactive | inactive |  | inactive | inactive | 10 µM (active) | inactive | inactive | inactive | inactive | inactive | inactive | 4% (inactive) |  |  | inactive |  |
| OCCN(CCO)c1nc(N2CCCCC2)c2nc(N(CCO)CCO)nc(N3CCCCC3)c2n1 | inactive | inactive | inactive | inactive | inactive |  | 10 µM (active) | 2.91 µM (active) |  | inactive | inactive | inactive | inactive |  | 0.231 µM (active) | 25.4% (inactive) |  |  | inactive |  |
| CCN1CCCC1CNC(=O)c1cc(S(=O)(=O)CC)c(N)cc1OC (centres undefined) | inactive | inactive | inactive | inactive | inactive |  | inactive | inactive | inactive | inactive | inactive |  | inactive |  |  |  | inactive | 7.74% |  |  |
| CC1COc2c(N3CCN(C)CC3)c(F)cc3c(=O)c(C(=O)O)cn1c23 (centres undefined) | inactive | inactive | inactive | inactive | inactive | inactive | inactive | inactive | inactive | inactive | inactive | inactive |  | inactive |  | 1% (inactive) | inactive | 6.09% | inactive |  |
| CC(C(=O)O)c1cccc(C(=O)c2ccccc2)c1 (centres undefined) | inactive | inactive | inactive | inactive | inactive | inactive | inactive | inactive | inactive | inactive | inactive | inactive |  | inactive |  | 1.12% (inactive) | inactive | -3.76% | inactive |  |
| COc1cc2nc(N3CCN(C(=O)C4COc5ccccc5O4)CC3)nc(N)c2cc1OC (centres undefined) | inactive | inactive | inactive |  | inactive | inactive | inactive | inactive |  | inactive | inactive | inactive |  | inactive | 23.1 µM (active) |  | inactive | -11.8% | inactive |  |
| COC(=O)Nc1nc2ccc(C(=O)c3cccs3)cc2[nH]1 | inactive | inactive | inactive | inactive | inactive | inactive | inactive | inactive | inactive | 2.31 µM (active) | inactive | 0.116 µM (active) |  | inactive | inactive |  | inactive | -18.1% | inactive |  |
